In the library only some 4.5% were active in any assay of this set; here they are far more common.
TPT1 inh = Candida albicans TPT1 enzyme inhibitors, primary screen, biochemical, fluorescence polarization | tRNA 2'-phosphotransferase TPT1 (Candida albicans SC5314) | recombinant caTPT1, FP RNA substrate dephosphorylation | inhibition, % at 5 µM | 300,000 compounds, 0.81% hits | AID 1962, 2009;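 active = inhibition above the mean of all tested compounds plus 3 SD, set per screening campaign, cut at about 24% in these data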;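 also: plate controls were DMSO alone for no effect and ferristatin control at 100 nM for full effect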
ZTA DNA inh = ZTA (EBV) inhibition in EBNA-1 counter-screen | ZTA-DNA binding, fluorescence polarization | inhibition, % at 11 µM | 320,000 compounds, 0.15% hits | AID 2234; in the data active = inhibition above about 33%
Target sequence (P03206 whole entry, looked up): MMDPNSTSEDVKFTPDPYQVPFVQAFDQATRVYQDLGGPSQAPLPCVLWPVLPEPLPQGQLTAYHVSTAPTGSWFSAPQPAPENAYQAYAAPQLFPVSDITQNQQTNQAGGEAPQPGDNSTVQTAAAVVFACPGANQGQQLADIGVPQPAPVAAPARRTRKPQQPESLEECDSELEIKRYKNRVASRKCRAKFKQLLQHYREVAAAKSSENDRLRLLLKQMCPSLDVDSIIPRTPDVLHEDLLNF
EBNA-1 inhibitor = EBNA-1 DNA-binding inhibitors, primary screen, biochemical, fluorescence polarization; inhibition, % at 14.8 µM; 300,000 compounds, 0.34% hits; AID 1950, 2009; in the data active = inhibition above about 28%
NR3A LBD binder = binders of NR3A ligand-binding domain, primary screen, biophysical, differential scanning fluorimetry, uHTS | 340,000 compounds, 2.5% hits | Tm shift relative to glycine control, % at 25 µM | Glutamate receptor ionotropic, NMDA 3A (GRIN3A) ligand-binding domain | NR3A LBD differential scanning fluorimetry, Tm shift; 0% = protein alone, 100% = glycine-bound protein;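 active = melting temperature shift of at least 10% of the positive control shift, at one fixed dose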
dFosB act-1 = activators of delta FosB homodimer, primary screen, biochemical, fluorescence polarization, TAMRA-CDK5 oligo, single point. purified delta FosB; percent of positive-control signal above neutral wells. activation, % at 25 µM. 340,000 compounds, 0.99% hits;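 active = mean activation above about 17%, with every replicate also reaching it, limit read from the data, passing the limit was not always enough; inconclusive = only one of the two conditions met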
Target sequence (P13346 whole entry, looked up): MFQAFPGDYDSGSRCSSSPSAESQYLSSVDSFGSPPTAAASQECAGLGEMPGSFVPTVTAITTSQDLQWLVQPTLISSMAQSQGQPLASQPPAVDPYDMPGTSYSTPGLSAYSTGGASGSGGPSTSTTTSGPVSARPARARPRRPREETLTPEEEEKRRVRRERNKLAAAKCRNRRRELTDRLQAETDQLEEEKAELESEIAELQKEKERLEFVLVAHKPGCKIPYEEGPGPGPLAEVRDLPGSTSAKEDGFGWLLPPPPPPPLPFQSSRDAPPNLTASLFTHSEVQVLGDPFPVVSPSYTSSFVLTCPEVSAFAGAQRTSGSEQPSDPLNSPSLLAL
Rpn11 block = Rpn11 (PSMD14) deubiquitinase inhibitors, primary screen, biochemical, fluorescence polarization, uHTS; 26S proteasome non-ATPase regulatory subunit 14 (Homo sapiens), O00487; human 26S proteasome, Ub4-pepOG fluorescence polarization; 20S core pre-blocked with epoxomicin; inhibition, % at 20 µM; 360,000 compounds, 0.59% hits; AID 588493, 2011;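 active = inhibition at 20 µM, scaled to each plate's controls, above about 33%, limit read from the data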
dFosB act-2 = activators of mouse delta FosB DNA binding, confirmation, biochemical, fluorescence polarization, TAMRA-CDK5 oligo, cherry-picked samples | shares compounds with dFosB act-1 | purified delta FosB; normalised: neutral wells 0, positive control 100 | activation, % at 24.9 µM | 2,400 tested, under 10 active;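 active = highest replicate activation at or above 34% and every replicate reaching that threshold; inconclusive = meets only one of the two criteria; inactive = meets neither criterion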;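 also: higher polarization means more probe DNA bound by delta FosB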
Active calls of the source: *.

How did O=c1[nH]c(Cn2nnc(-c3ccccc3)n2)nc2scc(-c3ccccc3)c12 do in these assays?
TPT1 inh: 0; ZTA DNA inh: 1; EBNA-1 inhibitor: 11; NR3A LBD binder: 5; dFosB act-1: 34*; Rpn11 block: 6; dFosB act-2: 0

What do the screens show for `NS(=O)(=O)c1ccc(CCNC(=O)CCCCCn2c(=S)[nH]c3ccc(Br)cc3c2=O)cc1`?
TPT1 inh: -1; ZTA DNA inh: 3; EBNA-1 inhibitor: 20; NR3A LBD binder: -7; dFosB act-1: 49*; Rpn11 block: 7; dFosB act-2: 10

How did Cn1c(=O)n(C)c2cc(NC(=O)c3ccccc3[N+](=O)[O-])c(Br)cc21 do in these assays?
TPT1 inh: 2; ZTA DNA inh: 0; EBNA-1 inhibitor: 1; NR3A LBD binder: 1; dFosB act-1: -1; Rpn11 block: 6

What do the screens show for `CCc1ccc(-n2c(SCC(=O)c3ccc4c(c3)NC(=O)CO4)nc3ccccc3c2=O)cc1`?
TPT1 inh: -1; ZTA DNA inh: -10; EBNA-1 inhibitor: 0; NR3A LBD binder: -1; dFosB act-1: -8; Rpn11 block: 2

Results for CC(=O)c1cc(C#N)c(SCc2ccc([N+](=O)[O-])cc2)nc1C ?
TPT1 inh: 0; ZTA DNA inh: -7; EBNA-1 inhibitor: 1; NR3A LBD binder: 3; dFosB act-1: -3; Rpn11 block: 0

How did Cc1cccc(C)c1OCC(O)CN1CCC(CN2C(=O)c3cccc4cccc(c34)C2=O)CC1 (stereo unspecified) do in these assays?
TPT1 inh: -1; ZTA DNA inh: 7; EBNA-1 inhibitor: 3; NR3A LBD binder: -3; dFosB act-1: 74*; Rpn11 block: -5; dFosB act-2: 6

How did Cc1ccc(-n2c(-c3ccc(Br)cc3)c[n+]3c2CCc2ccc4cccnc4c2-3)cc1 do in these assays?
TPT1 inh: -1; ZTA DNA inh: -1; EBNA-1 inhibitor: -10; NR3A LBD binder: -9; dFosB act-1: 26*; Rpn11 block: -68; dFosB act-2: inconclusive

Results for O=C(c1ccccc1Cl)N1CCSCC1 ?
TPT1 inh: -2; ZTA DNA inh: 2; EBNA-1 inhibitor: -3; NR3A LBD binder: -1; dFosB act-1: -6; Rpn11 block: 5

What do the screens show for `O=C(NC(Cc1ccccc1)C(=O)O)/C(=C\c1ccc(Cl)cc1)NC(=O)c1ccccc1` (stereo unspecified)?
TPT1 inh: -6; ZTA DNA inh: -21; EBNA-1 inhibitor: -4; NR3A LBD binder: -2; dFosB act-1: -5; Rpn11 block: 1

Results for COc1ccc(COC(=O)c2ccc(S(=O)(=O)N3CCC(C)CC3)cc2)cc1 ?
NR3A LBD binder: 0; dFosB act-1: 19*; Rpn11 block: -2; dFosB act-2: 0

What do the screens show for `Nc1c(C(=O)NCc2cccs2)nnn1CC(=O)Nc1cccc(Cl)c1`?
TPT1 inh: -2; ZTA DNA inh: 20; EBNA-1 inhibitor: 11; NR3A LBD binder: -2; dFosB act-1: 21*; Rpn11 block: 9; dFosB act-2: -2

Results for S=c1nc(NCc2cccc(Cl)c2)c2ccccc2[nH]1 ?
TPT1 inh: -6; ZTA DNA inh: -1; EBNA-1 inhibitor: -9; NR3A LBD binder: 15*; dFosB act-1: 45*; Rpn11 block: -10; dFosB act-2: 0

What do the screens show for `O=C(O)c1ccc(Nc2nc(-c3ccc([N+](=O)[O-])cc3)nc3ccccc23)cc1`?
NR3A LBD binder: 8; dFosB act-1: -8; Rpn11 block: -2

How did CC1=CN2C(=N)/C(=C/c3ccco3)C(=O)N=C2S1 do in these assays?
TPT1 inh: 1; ZTA DNA inh: -8; EBNA-1 inhibitor: -11; NR3A LBD binder: -1; dFosB act-1: -7; Rpn11 block: -3

How did COc1ccccc1C=NN=C(N)C(N)=NN=Cc1ccccc1OC do in these assays?
NR3A LBD binder: 2; dFosB act-1: 70*; Rpn11 block: 1; dFosB act-2: inconclusive

How did CCOc1ccc(CCNC(=O)c2nnn(CC(=O)Nc3c(C)cc(C)cc3C)c2N)cc1OCC do in these assays?
TPT1 inh: 0; ZTA DNA inh: -16; EBNA-1 inhibitor: -3; NR3A LBD binder: -1; dFosB act-1: 29*; Rpn11 block: -5; dFosB act-2: 2

How did O=C(N/N=C/c1ccc([N+](=O)[O-])cc1)c1cccs1 do in these assays?
TPT1 inh: 2; ZTA DNA inh: -5; EBNA-1 inhibitor: -6; NR3A LBD binder: 1; Rpn11 block: 2

How did Cc1ccc2sc(C)[n+](CCCS(=O)(=O)[O-])c2c1 do in these assays?
TPT1 inh: -2; ZTA DNA inh: -3; EBNA-1 inhibitor: -2; NR3A LBD binder: -1; dFosB act-1: -5; Rpn11 block: -8

What do the screens show for `O=C(Nc1nc2ccc(F)cc2s1)C1=COCCO1`?
TPT1 inh: 1; ZTA DNA inh: -12; EBNA-1 inhibitor: -1; NR3A LBD binder: -8; dFosB act-1: -8; Rpn11 block: 7

How did COc1ccc(NS(=O)(=O)c2cccc(C(=O)N/N=C/c3ccc4c(c3)OCCO4)c2)cc1 do in these assays?
TPT1 inh: -5; ZTA DNA inh: -4; EBNA-1 inhibitor: -8; NR3A LBD binder: 2; dFosB act-1: 25*; Rpn11 block: -10; dFosB act-2: -5

What do the screens show for `COc1ccc2nc(NC(=O)C3CCCN(S(=O)(=O)c4cccc5nonc45)C3)sc2c1` (stereo unspecified)?
TPT1 inh: 1; ZTA DNA inh: 3; EBNA-1 inhibitor: -1; NR3A LBD binder: -4; dFosB act-1: 5; Rpn11 block: 6

Results for CN(Cc1ccccc1)c1cc2c(c3c1ccn3C)C1CCC2O1 (stereo unspecified) ?
Rpn11 block: 11

What do the screens show for `Cc1cccc(NC(=O)CCc2nc3sc4c(c3c(=O)[nH]2)CCCC4)c1`?
TPT1 inh: -6; ZTA DNA inh: -11; EBNA-1 inhibitor: 11; NR3A LBD binder: -3; dFosB act-1: 20*; Rpn11 block: 3; dFosB act-2: 3

What do the screens show for `O=[N+]([O-])c1ccc(Cl)cc1Sc1cccc2cccnc12`?
TPT1 inh: 0; ZTA DNA inh: -6; EBNA-1 inhibitor: 1; NR3A LBD binder: 5; dFosB act-1: 5; Rpn11 block: -2
